Measured values from PubChem BioAssay AID1159580 (chemical genetic matrix, 2015).
In all, about 5,500 compounds went through this assay and about 2,000 (36%) were called active. Roughly 18% stayed inconclusive and do not appear here. Cut-off read from the data, not from the text of the source: active = normalized growth mostly below about 0.91 (no sharp cut-off); inconclusive = no clear call, values can overlap the other calls; inactive = mostly above about 0.92. This is one part of the list.

Assay: chemical genetic growth profiling, strain panel (AID 1159580);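 note: tested at 20 µM; growth read once vehicle control cultures reached saturation at 30 °C; 1 = growth at the plate median or of vehicle wells; lower values mean less growth of the strain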
Settings: S. cerevisiae deletion strains, growth OD

Measured: normalized growth

C[N+](C)(C)CC(=O)O
inactive: locus YAL040C, strain CLN3, active compounds read low 0.989 | locus YDR150W, strain NUM1, active compounds read low 0.995 | locus YDR363W, strain ESC2, active compounds read low 1.02 | locus YER002W, strain NOP16, active compounds read low 1 | locus YGR078C, strain PAC10, active compounds read low 0.998 | locus YJR075W, strain HOC1, active compounds read low 1.01 | locus YMR307W, strain GAS1, active compounds read low 1.02 | locus YNL175C, strain NOP13, active compounds read low 1.01 | locus YNL197C, strain WHI3, active compounds read low 1 | locus YNL224C, strain SQS1, active compounds read low 1.01 | locus YNL322C, strain KRE1, active compounds read low 1 | locus YOR083W, strain WHI5 (second series), active compounds read low 1.01
